# Experimental data published in PubChem BioAssay (NCATS).
# Results filed as inconclusive are left out. Entries that show only a call come without a potency. Values without a mark were called inactive. The source made the active and inactive calls. Calls follow the shape of the dose curve; as a rule, active = well fitted cell-killing curve with a large enough effect; inconclusive = small, poorly fitted or top-dose-only effect, or effect the other way; inactive = no such curve, though single readings can be large or run the other way.
# Legend:
# [1] = Viability qHTS for spleen associated tyrosine kinase inhibitor (SYKi) naive MV4-11 cells (AID 1963823); also: nearly all actives have a fitted effect of over 40% in size
# In short: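 In this viability screen, compounds acted on SYK inhibitor naive MV4-11 cells for three days (72 hr, 37 C). Remaining viable cells were measured by CellTiter-Glo luminescence following a 10 min room-temperature development.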
# [2] = Viability qHTS for spleen associated tyrosine kinase inhibitor (SYKi) drug resistant MV4-11 cells (AID 1963824); also: nearly all actives have a fitted effect of over 35% in size
# In short: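 SYK inhibitor-resistant MV4-11 AML cells, 500 per well, added to predispensed compounds and incubated 72 hr at 37 C, 5% CO2. Viability measured by CellTiter-Glo luminescence after 10 min at room temperature.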
# Potency is read from the fitted curve at half-maximal effect.
Structure (SMILES),Potency [1],Potency [2],viability (% of control) [1],"viability, % of control [2]"
COc1ccc(CC(NC(C)=O)C(=O)O)cc1 (stereo not given),inactive,inactive,,
CCCC(=O)O[C@]1(C(=O)CCl)[C@@H](C)C[C@H]2[C@@H]3CCC4=CC(=O)C=C[C@]4(C)[C@@]3(F)C(=O)C[C@@]21C,11.9 µM (active),13.3 µM (active),,
COC1CC(=O)C23C(=O)NC(Cc4c[nH]c5ccccc45)C2C(C)C2(C)OC2C3/C=C/CC(C)CC1O (stereo not given),3.99 µM (active),4.47 µM (active),,
Cc1nc(Nc2cnn(C3CCNCC3)c2)nc2c1N(C)C(=O)c1cc3ccccc3cc1N2C,3.66 µM (active),6.51 µM (active),,
CC[C@H](CO)Nc1nc(NCc2ccc(-c3ccccn3)cc2)c2ncn(C(C)C)c2n1,0.13 µM (active),0.259 µM (active),,
O=C(Nc1ccccc1)c1ccc(Nc2nnc(-c3ccc(O)cc3)c3ccccc23)cc1,16.4 µM (active),23.1 µM (active),,
COc1ccc2cc(C(C)C(=O)Oc3ccc(C(N)=S)cc3)ccc2c1 (stereo not given),inactive,inactive,,
O=C(O)c1ccnc(-c2cc(C(=O)NCCc3ccccc3)ccn2)c1,inactive,inactive,,
OCc1ccc(O[C@@H]2O[C@H](CO)[C@@H](O)[C@H](O)[C@H]2O)cc1,inactive,inactive,,
CCN(CC)C(=O)C(c1ccccc1)N1CCN(c2ccc(NC(=O)c3ccccc3-c3cccnc3)cc2F)CC1 (stereo not given),inactive,inactive,,
O=C1NC(c2cccc([N+](=O)[O-])c2)=CCN1c1ccccc1O,inactive,inactive,,
CC(=O)OC1C[C@]2(C)C(O)CC(C)=C[C@H](OC(=O)c3ccc(O)cc3)C2[C@]1(O)C(C)C (stereo not given in full),inactive,6.32 µM (active),,
CC1(C)CC[C@]2(C(=O)O[C@@H]3O[C@H](CO)[C@@H](O)[C@H](O)[C@H]3O)CC[C@]3(C)C(=CCC4[C@@]5(C)CC[C@H](O[C@@H]6O[C@H](C(=O)O)[C@@H](O)[C@H](O[C@@H]7O[C@H](CO)[C@H](O)[C@H](O)[C@H]7O)[C@H]6O)C(C)(C)C5CC[C@]43C)C2C1 (stereo not given in full),,,81.1% [at 9.25 µM],106% [at 9.25 µM]
COC(=O)C1=CO[C@@H](O[C@@H]2O[C@H](CO[C@@H]3O[C@H](COC(=O)/C=C/c4cc(OC)c(O)c(OC)c4)[C@@H](O)[C@H](O)[C@H]3O)[C@@H](O)[C@H](O)[C@H]2O)[C@@H]2C(CO)=CC[C@H]12,inactive,inactive,,
CC1(CO)CCCC2(C)C1C(OC(=O)c1ccccc1)CC1C(=O)OCC12O (stereo not given),inactive,inactive,,
C=C1[C@H]2CC[C@H](C(=O)O)[C@@]23CC[C@H](C3)C1(C)C,inactive,inactive,,
C/C(=C\CCC(C)CCO)C(=O)OC1(C)CCC2C(C(=O)O)=COC(OC3OC(CO)C(O)C(O)C3O)C21 (stereo not given),inactive,inactive,,
CC(C)c1ccc2c(c1)C(O)CC1C(C)(C(=O)O)CCCC21C (stereo not given),inactive,inactive,,
O=C(Cc1ccc(Cl)cc1)Nc1cnccc1C(=O)O,inactive,inactive,,
C=CC(C)(C)c1[nH]c2ccccc2c1C[C@@H]1NC(=O)[C@H](C)NC1=O,inactive,inactive,,
C[C@@H]1O[C@@H](O[C@H]2[C@H](OC(C#N)c3ccc(O)cc3)O[C@H](CO)[C@@H](O)[C@@H]2O)[C@H](O)[C@H](O)[C@H]1O (stereo not given in full),inactive,inactive,,
CC(=O)N(O)CCCCCN1C(=O)CCC1=O,inactive,inactive,,
CC(C)=CCC[C@@](C)(O)[C@H]1CC[C@]2(C)[C@@H]1[C@H](O)CC1[C@@]3(C)CC[C@H](O[C@@H]4O[C@H](CO)[C@@H](O)[C@H](O)[C@H]4O[C@@H]4O[C@H](CO)[C@@H](O)[C@H](O)[C@H]4O)C(C)(C)[C@@H]3CC[C@]12C (stereo not given in full),inactive,inactive,,
COc1cc(C)c(C(=O)NC2C(C)OC(OC3CCC(C)C4C3C=C(C)C3/C(C)=C\CC/C(C)=C/C5(C)C=C(C(=O)O)C(C)CC56OC(=O)/C(=C(\O)C34C)C6=O)C(O)C2(C)O)c(O)c1 (stereo not given),,,82.6% [at 9.25 µM],77% [at 9.25 µM]
CCC(O)C(C)C1CCC(C(C)C(=O)O)O1 (stereo not given),inactive,inactive,,
